Source: PubChem (National Center for Advancing Translational Sciences (NCATS))
NS1 inh – qHTS Assay for Inhibitors of Influenza NS1 Protein Function. 270,000 compounds, 0.4% hits. AID 2326, 2010. Potency, µM (highest dose often 46.1 µM); note: actives are rising curves; nearly all actives have a fitted effect of over 50% in size
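Growth recovery, yeast-based: influenza A NS1 expressed in S. cerevisiae causes slow growth, and suppressors are detected by OD600. The parent strain without NS1 is used as positive control.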
Pf growth 96h – Primary qHTS for delayed death inhibitors of the malarial parasite plastid, 96 hour incubation. P. falciparum luciferase reporter growth, 96 h. Potency, µM (titrated, usually from 28.7 µM), hits mostly inhibitors. 320,000 compounds, 6.9% hits; active = well fitted inhibition curve with a large enough effect; inconclusive = small, poorly fitted or top-dose-only effect, or another doubt; inactive = no such curve, though single readings can be large or run the other way
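P. falciparum expressing integrated firefly luciferase grown in erythrocytes (2% hematocrit, 0.05% parasitemia final) with compounds for 96 hours at 37 C, 5% CO2. Growth inhibition read as loss of luminescence after adding luciferase detection reagent.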
Cycloheximide cs – Cycloheximide Counterscreen for Small Molecule Inhibitors of Shiga Toxin; cell reporter, cycloheximide protein synthesis inhibition counterscreen; max response, %; 300,000 compounds, 12% hits; in the data active = max response mostly above about 13%, no sharp cut-off; inactive = mostly below about 14%; note: read at 38.3 µM for the half of the compounds with a filed dose
Shiga toxin inh – A qHTS for Small Molecule Inhibitors of Shiga Toxin | inhibition, % at 38.7 µM | Vero cells, Shiga toxin protein synthesis inhibition reporter | 290,000 compounds, 9.2% hits; in the data active = inhibition mostly above about 28%, no sharp cut-off; inactive = mostly below about 43%
SARS PLpro yeast – qHTS of Yeast-based Assay for SARS-CoV PLP. S. cerevisiae expressing SARS-CoV PLpro, growth rescue. Potency, µM (series often up to 32.9 µM), most hits filed as activators. 330,000 compounds, 0.19% hits. AID 485353, 2010; note: nearly all actives have a fitted effect of over 55% in size
Pf growth 48h – Primary qHTS for delayed death inhibitors of the malarial parasite plastid, 48 hour incubation. AID 504832, 2011. P. falciparum luciferase growth in erythrocytes, 48 h. 310,000 compounds, 5.9% hits. Potency, µM (titrated, usually from 28.7 µM), actives largely listed as inhibitors; active = well fitted inhibition curve with a large enough effect; inconclusive = small, poorly fitted or top-dose-only effect, or another doubt; inactive = no such curve, though single readings can be large or run the other way
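Erythrocytes infected with P. falciparum carrying an integrated firefly luciferase reporter (2% hematocrit, 0.1% parasitemia final) were exposed to compounds in RPMI 1640 with 0.5% Albumax at 37 C, 5% CO2. Growth inhibition was scored as reduced luminescence.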
Large screens that a line does not name were inactive; ! = not active in a repeat. The list is not random: actives were taken first. Their share in the collection is about 21%. Unless noted, calls come from the whole dose curve.

Cc1ccc(-n2nc3c(=O)n(C(C)C(=O)NCCCc4ccccc4)nc(C)c3c2C)cc1 (centres undefined)	Pf growth 96h 8.3µM, Pf growth 48h inconclusive
C(=N\NC1=Nc2cccc3cccc1c23)/c1cccnc1	Cycloheximide cs 40, Shiga toxin inh 72 (no result: NS1 inh)
COCCN1C(=O)N[C@@H](c2ccco2)C(C(C)=O)=C1C	none
O=C(O)c1cc(NC(=O)c2ccccc2[N+](=O)[O-])ccc1O	none
Cc1ccc(CNc2ncnc3cc(Cl)ccc23)cc1	Pf growth 96h inconclusive, Pf growth 48h inconclusive
NS(=O)(=O)c1ccc(CCNC(=O)c2cccc(S(=O)(=O)N3CCCC3)c2)cc1	Pf growth 96h inconclusive (no result: NS1 inh, Cycloheximide cs, Shiga toxin inh)
COc1ccc(S(=O)(=O)N2CC(O)CC2C(=O)OCC(=O)Nc2ccc(Cl)cn2)cc1 (centres undefined)	Pf growth 96h 1.47µM
O=C(COc1ccc2c(c1)OCO2)Nc1ccccc1F	Pf growth 96h inconclusive, Cycloheximide cs 41, Shiga toxin inh 108
Cc1ccc(S(=O)(=O)NC(=O)Nc2ccccc2)cc1	Pf growth 96h 6.6µM
Cc1ccc(NC(=O)c2cc(C)nc3ccccc23)cc1	Pf growth 96h inconclusive
Nc1ccc(C(=O)N2CCN(S(=O)(=O)c3ccc(Cl)s3)CC2)cc1[N+](=O)[O-]	Pf growth 96h inconclusive (no result: NS1 inh, Cycloheximide cs, Shiga toxin inh)
CC(C)c1c(C(=O)N/N=C/C=C/c2ccccc2)nnn1-c1nonc1N	Pf growth 96h inconclusive
Cc1cc(Nc2ccc(Cl)cc2)nc(NCc2ccccc2)n1	Pf growth 96h 0.52µM, Pf growth 48h 0.93µM
Cc1ccn2cc(-c3ccc(O)c(O)c3)nc2c1	Pf growth 96h inconclusive
Cc1nc(CS(=O)(=O)c2ccccc2)cc(Sc2ccccc2Cl)n1	Cycloheximide cs 38, Shiga toxin inh 105
CCc1cc2cccc(C)c2nc1SCC(=O)Nc1cc(C)on1	none
COc1ccc(N2C(=O)C3C(C2=O)C3(c2ccccc2)c2ccccc2)cc1 (centres undefined)	Pf growth 48h inconclusive
Cn1c(SCC(=O)Nc2ccc(C(N)=O)cc2)nnc1-c1cccs1	Pf growth 96h inconclusive
CC(=O)NC1CC(C)(C)N(OC(C)=O)C(C)(C)C1	Pf growth 96h inconclusive
CCC12CCCN3CCc4c(n(c5ccccc45)C(O)(C(=O)OC)C1)C32 (centres undefined)	none
COc1ccc(CCNC(=O)CNC(=O)c2ccccc2Br)cc1OC	none
Cc1cccc(-c2nc(CS(=O)CC(=O)N3CCN(C)CC3)c(C)o2)c1 (centres undefined)	NS1 inh inconclusive, Pf growth 96h 7.4µM (no result: Pf growth 48h)
O=C(CSc1nnnn1-c1cccnc1)NCc1cccs1	none (no result: Pf growth 96h)
COC(/C(=N/O)c1ccc(Cl)cc1)c1ccccc1 (centres undefined)	Pf growth 96h 2.3µM, Cycloheximide cs 33, Shiga toxin inh 50, Pf growth 48h 2.1µM
Cc1noc(C)c1COC(=O)CCN1c2ccccc2Sc2ccccc21	Pf growth 96h 12µM, Pf growth 48h inconclusive
CCNC(=O)C(=O)NCC(c1cccs1)S(=O)(=O)c1ccc(C)cc1 (centres undefined)	NS1 inh inconclusive, Pf growth 96h 4.1µM
CN(C)CCC(=O)N1c2ccccc2Sc2ccc(C(F)(F)F)cc21	none
CC(CN(C)C)CN1c2ccccc2Sc2ccc(C(F)(F)F)cc21 (centres undefined)	Pf growth 96h inconclusive, Pf growth 48h 15µM (no result: NS1 inh, Cycloheximide cs, Shiga toxin inh, SARS PLpro yeast)
Cc1ccccc1CN1CCC(n2nccc2NC(=O)c2cccnc2)CC1	Pf growth 96h 9.3µM, Pf growth 48h inconclusive
COc1ccc(-c2nnc(SCC(=O)Nc3ncc(C(F)(F)F)cc3Cl)n2CC(C)C)cc1	Cycloheximide cs 15
